Measured values: ChEMBL document CHEMBL4513216, “Probing the Open Global Health Chemical Diversity Library for Multistage-Active Starting Points for Next-Generation Antimalarials” (ACS Infect Dis, 2020)
Screen size: about 69,000 compounds; about 8,600 (12%) showed an effect of 50% or more. This excerpt belongs to a sample that is enriched for strong results.

Each molecule was assayed on Plasmodium berghei (assay: Screen against P. berghei liver stage (PbLuc), transformed with Luciferase, at 10uM). Conditions: tested at 10 uM.
Type: functional, HepG2

| Structure (SMILES) | INHIBITION |
| --- | --- |
| CCCN(CC)C(=O)c1ncn2c1CN(C)S(=O)(=O)c1ccccc1-2 | -49.7% |
| O=c1[nH]c(N2CCOCC2)nc2c1CN(Cc1cccnc1)CC2 | -4.51% |
| O=C(NCCN1CCCCC1)c1ccn(-c2ccc(F)cc2)n1 | -2.53% |
| Cn1ccnc1CN1CCN(Cc2cc(C#N)ccc2F)CC1 | 35.3% |
| CC(=O)N1CCOC(c2c(C(=O)O)sc3ccccc23)C1 (stereo unspecified) | -9.51% |
| COCC(=O)N1CCc2ccc(=O)n(Cc3csc(C)n3)c2CC1 | 2.41% |
| COC[C@]1(O)CCN(Cc2cnc(N(C)C)nc2)CC1(C)C | -28.9% |
| Cc1nc2c(c(NCC(O)C(F)(F)F)n1)CCNCC2 (stereo unspecified) | 93.2% |
| CN(Cc1ccncc1)C1CC2(CCN(c3ncccn3)CC2)C1 | 58.7% |
| Cc1ccccc1C1CCN(CCn2cc(-c3nccn3C)nn2)C1 (stereo unspecified) | 28% |
| CCc1nc(NCCn2cccn2)c2c(n1)c(C)nn2C | 19.3% |
| COc1ccc(CN(C)[C@@H]2CN(C(=O)c3ccccc3)C[C@H]2O)cc1 | 25.6% |
| Nc1cc(N2CCCC(COc3ccc(F)cc3)C2)nc(N)n1 (stereo unspecified) | 79.5% |
| Cc1ccc(C(=O)N2CCC3(CCN3Cc3ccc(F)cc3)C2)cn1 (stereo unspecified) | 62.9% |
| Cc1ccc(CN2CCc3ncc(CNS(C)(=O)=O)n3CC2)o1 | 35.1% |
| CCCc1cncnc1N1CCC(NCc2ccncc2)CC1 | 49.1% |
| CCOCC(O)CN1CCN(C(=O)c2cccc(CC#N)c2)CC1 (stereo unspecified) | 9.54% |
| CN(C)C(=O)N1C[C@H](Oc2ccccn2)[C@H]2OCCC[C@H]21 | -6.32% |
| CCOC(=O)CN(CC(F)(F)F)C(=O)c1nc(C)n2ccccc12 | 22.3% |
| O=C(C1CC1)N1CCC2(CCCN2Cc2ccc(F)cc2)CC1 | 13.7% |
| O=C(Nc1ccccc1N1CCOC1=O)N1CCSCC1 | 52.2% |
| N#Cc1cnc2ccccc2c1N1CCN(CCC(=O)O)CC1 | 5.87% |
| CCn1cc2c(n1)CN(Cc1ccoc1)CC2COCC1CC1 (stereo unspecified) | 9.54% |
| COc1ccc2cc(CNCc3c(C)nn(C)c3N(C)C)ccc2c1 | 53% |
| CCOCC1CN(C(=O)c2cnoc2C)Cc2cnn(C)c21 (stereo unspecified) | -11.2% |
| c1nc(CNC2CCOCC2)c2n1CCCN(CC1CC1)C2 | 45.1% |

| Structure (SMILES) | INHIBITION |
| --- | --- |
| CNC(=O)CN(C)Cc1ccc(F)cc1Cl | -154% |
| c1ccc(CN2CCCC3(CCN(CC4CCCO4)CC3)C2)nc1 (stereo unspecified) | 62% |
| Cc1cc(C)c(-n2cccn2)c(CN2CCOCC(CN(C)C)C2)c1 (stereo unspecified) | 36.5% |
| CN(Cc1cccnc1)[C@@H]1CN(C(=O)NC2CC2)[C@@H]2CCCO[C@H]12 | 32.2% |
| CN1CCC2(CCN(CC3CC3)CC2)C1=O | 23.3% |
| CCOc1cc(/C=C/c2ncc(C(=O)O)s2)cc(Br)c1O | -13.3% |
| CC(C)c1sc(Cl)nc1C(=O)NCc1ccncc1 | -23% |
| Cc1noc(CN2CC=C(c3cnn(C4CCS(=O)(=O)C4)c3)CC2)n1 (stereo unspecified) | 1.98% |
| COc1ccc(N2CCN(C(=O)[C@@H]3C[C@@H](O)CN3)CC2(C)C)cc1 | 35.3% |
| Cc1ccsc1CN1CCC(c2nnc(Cn3cccn3)n2C)CC1 | 25.4% |
| c1c(CN2CCOCC2)nc2n1CCN(CC1CC1)C2 | 23.6% |
| Cc1nc(N2CCN(C)CC2)ncc1C(=O)N1CCN(C)CC1 | 23% |
| CC1CCCN(c2ncc(-c3ccccc3F)c(-c3nccn3C)n2)C1 (stereo unspecified) | 75.45% |
| CCC(CNC(=O)Cn1ccnc1)Oc1cccc(F)c1 (stereo unspecified) | 42.4% |
| CN(Cc1cnn(C)c1)C(=O)c1ccnc(OC2CCC2)c1 | 46.4% |
| CO[C@H]1CC[C@H]2[C@H]1OCCN2C(=O)c1ccc(C)nc1 | -6.39% |
| Cn1cnc(S(=O)(=O)NCCCN2CCCC2)c1Cl | -9.76% |
| COC(=O)c1cccn1C1CCN(C(=O)c2cc(F)ccc2C)CC1 | 8.64% |
| COCCNC(=O)C[C@@H]1COC[C@H]2CN(CC3CCOCC3)C[C@@H]12 | 36.7% |
| CCOc1ccc(NC(=O)NCc2cccnc2OCC)cc1 | 13.6% |
| Cc1nc(CN2CCO[C@@H]3CN(Cc4nccs4)C[C@@H]3C2)cs1 | 3.69% |
| CCOc1ncccc1CNc1nnc(C)c(C)c1C#N | -23.45% |
| O=C(NC[C@]12COC[C@H]1CN(CC1CCOCC1)C2)c1ccco1 | 3.11% |
| CCOCC1CCN(C(=O)C(c2cccc(F)c2)N(C)C)CC1 (stereo unspecified) | 17.5% |
| CCCC1C=CCN1C(=O)c1cc(COc2ccccc2)[nH]n1 (stereo unspecified) | -1.49% |
